{"source": "PubChem BioAssay AID602438", "about": "(Sanford-Burnham Center for Chemical Genomics, 2012)", "note": "Among all 360,000 compounds or so, about 3,100 (0.86%) were called active.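 The calls were made as follows: active = inhibition or corrected inhibition above about 18%, plus a signal ratio from 0.5 to 1.5 (limit read from the data, passing the limit was not always enough); inactive = the rest.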 What follows is part of a selection rich in actives, with near analogues and random picks from the rest.", "data": [{"target": "Neuropilin-1 (Homo sapiens) (UniProt O14786)", "sequence (O14786 whole entry, looked up)": "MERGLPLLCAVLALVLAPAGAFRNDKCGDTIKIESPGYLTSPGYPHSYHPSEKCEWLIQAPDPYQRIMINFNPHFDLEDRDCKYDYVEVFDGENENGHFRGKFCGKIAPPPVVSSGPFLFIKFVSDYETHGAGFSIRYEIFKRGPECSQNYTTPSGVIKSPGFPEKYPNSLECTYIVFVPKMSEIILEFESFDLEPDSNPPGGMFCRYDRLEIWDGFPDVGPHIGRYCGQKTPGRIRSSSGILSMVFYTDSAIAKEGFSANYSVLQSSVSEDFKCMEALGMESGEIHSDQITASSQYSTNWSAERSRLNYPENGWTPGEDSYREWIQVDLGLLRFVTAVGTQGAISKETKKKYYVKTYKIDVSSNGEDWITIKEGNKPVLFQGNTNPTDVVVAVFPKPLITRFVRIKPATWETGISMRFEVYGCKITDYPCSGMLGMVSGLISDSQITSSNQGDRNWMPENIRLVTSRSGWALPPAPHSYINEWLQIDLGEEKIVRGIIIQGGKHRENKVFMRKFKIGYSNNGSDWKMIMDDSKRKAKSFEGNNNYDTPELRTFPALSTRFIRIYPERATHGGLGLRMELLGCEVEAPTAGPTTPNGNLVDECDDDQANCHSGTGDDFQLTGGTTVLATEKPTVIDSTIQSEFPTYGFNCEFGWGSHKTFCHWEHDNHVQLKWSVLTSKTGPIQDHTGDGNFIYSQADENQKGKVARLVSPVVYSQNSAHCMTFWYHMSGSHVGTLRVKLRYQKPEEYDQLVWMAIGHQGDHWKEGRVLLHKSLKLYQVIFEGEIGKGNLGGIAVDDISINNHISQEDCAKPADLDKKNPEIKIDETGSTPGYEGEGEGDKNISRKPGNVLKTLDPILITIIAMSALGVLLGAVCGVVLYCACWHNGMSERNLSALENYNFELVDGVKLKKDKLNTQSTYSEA", "experiment": "NRP-1/CendR peptide interaction modulators – biochemical, fluorescence polarization, uHTS, primary screen (AID 602438)", "conditions": "FAM-RPARPAR peptide binding to NRP-1, fluorescence polarization; at 25 µM; hits give high values", "values": [{"compound": "Cn1cccc1Cc1nnc(SCC(=O)NCc2ccc3c(c2)OCO3)n1CCc1ccccc1", "inhibition": "-7.4% (inactive)"}, {"compound": "CCOC(=O)N1CCN(C(=O)Cn2cnc3ccccc3c2=O)CC1", "inhibition": "3.1% (inactive)"}, {"compound": "COc1ccccc1C(=O)COC(=O)CNS(=O)(=O)c1ccc(NC(C)=O)cc1", "inhibition": "5.5% (inactive)"}, {"compound": "CCOc1cnc(C(=O)NNC(=O)c2ccccc2Br)o1", "inhibition": "6.1% (inactive)"}, {"compound": "COc1ccc(C2CC(c3cccs3)=NN2C(=O)CSc2nncs2)cc1OC", "note": "(stereo unspecified)", "inhibition": "28.8% (active)"}, {"compound": "CCOC(=O)c1cc2cc(C)ccc2[nH]1", "inhibition": "1.1% (inactive)"}, {"compound": "CC(NCCO)C(=O)C12CC3CC(CC(C3)C1)C2", "note": "(stereo unspecified)", "inhibition": "6.1% (inactive)"}, {"compound": "Cc1ccc(S(=O)(=O)N(CC(O)CN2C(=O)NC(C)(C)C2=O)c2cccc([N+](=O)[O-])c2)cc1", "note": "(stereo unspecified)", "inhibition": "24.8% (active)"}, {"compound": "Cc1ccc(CN(CC(=O)NC2CCCCC2)C(=O)c2csnn2)cc1", "inhibition": "24.5% (active)"}, {"compound": "Cc1sc(NC(=O)C2C3CCC(O3)C2C(=O)O)c(C(=O)OC(C)C)c1-c1ccc(Cl)cc1", "note": "(stereo unspecified)", "inhibition": "21% (active)"}, {"compound": "COc1ccc(CN(C)C(=O)Cc2c[nH]c3ccccc23)c(OC)c1OC", "inhibition": "-1.4% (inactive)"}, {"compound": "COc1ccc(CNC(=O)[C@H](Cc2c[nH]c3ccccc23)NC(C)=O)cc1OC", "inhibition": "-6.3% (inactive)"}, {"compound": "COc1ccc(NC(=O)c2oc3ccc(S(=O)(=O)N4CCOCC4)cc3c2C)cc1", "inhibition": "13.1% (inactive)"}, {"compound": "O=C(C[C@H]1CC[C@H]2[C@@H](COC[C@H](O)CN2C(=O)c2ccccn2)O1)N1CCN(c2ccccc2)CC1", "inhibition": "2.2% (inactive)"}, {"compound": "C[C@H](CO)N1C[C@H](C)[C@@H](CN(C)C(=O)c2cnccn2)Oc2ncc(Br)cc2C1=O", "inhibition": "2.9% (inactive)"}, {"compound": "Clc1ccc(Cc2nnc(-c3cccs3)o2)cc1", "inhibition": "-15.6% (inactive)"}, {"compound": "Cc1ccc(S(=O)(=O)/N=C2\\C=C(NS(=O)(=O)c3ccc(C)cc3)C(=O)c3ccccc32)cc1", "inhibition": "24.8% (inactive)"}, {"compound": "Nc1nc2c(Br)ccc(Br)c2cc1C(=O)NCCc1ccccc1", "inhibition": "6.1% (inactive)"}, {"compound": "CC(=O)NC(Cc1c[nH]c2ccccc12)C(=O)NCCc1ccccc1", "note": "(stereo unspecified)", "inhibition": "6.7% (inactive)"}, {"compound": "CCOc1ccc(NC(=O)COc2ccc(C(=O)NC3CCCc4ccccc43)cc2OC)cc1", "note": "(stereo unspecified)", "inhibition": "-6.4% (inactive)"}, {"compound": "Nn1c(SCC(=O)NC2CCCC2)nnc1-c1ccccc1F", "inhibition": "6.4% (inactive)"}, {"compound": "CCCCn1nnnc1C(c1cc2ccccc2o1)N(C)Cc1ccc(Cl)c(Cl)c1", "note": "(stereo unspecified)", "inhibition": "26.3% (active)"}, {"compound": "CC1=NN(C(=O)c2ccc(Br)cc2)C(O)(c2ccccc2)C1", "note": "(stereo unspecified)", "inhibition": "-3% (inactive)"}, {"compound": "CCN(CC(=O)Nc1ccc(OC)cc1)C(=O)c1ccc(=O)n(Cc2ccccc2)n1", "inhibition": "4.7% (inactive)"}, {"compound": "Cc1ccc(S(=O)(=O)NC2(C(F)(F)F)NC(=O)N(CCc3ccccc3)C2=O)cc1", "note": "(stereo unspecified)", "inhibition": "11.7% (inactive)"}, {"compound": "CN(CC(=O)NCCc1ccc(S(N)(=O)=O)cc1)CC(=O)Nc1ccc(F)c(F)c1F", "inhibition": "7.4% (inactive)"}, {"compound": "O=C(c1ccc(N2CCOCC2)c([N+](=O)[O-])c1)N1CCN(S(=O)(=O)c2cccs2)CC1", "inhibition": "-14% (inactive)"}, {"compound": "O=C(COc1ccc(/C=N/NS(=O)(=O)c2ccccc2)cc1)NCCc1ccccc1", "inhibition": "31.8% (active)"}, {"compound": "O=C(NCC(O)c1ccc([N+](=O)[O-])cc1)C1CCCCC1", "note": "(stereo unspecified)", "inhibition": "11.3% (inactive)"}, {"compound": "COCCCNC(=O)c1ccc2c(c1)ncn2-c1ccccc1OC", "inhibition": "-5.2% (inactive)"}, {"compound": "Cc1ccccc1C(=O)N1CCC(C(=O)Oc2ccc(C#N)cc2)CC1", "inhibition": "-0.1% (inactive)"}, {"compound": "CCOC(=O)CSc1ccccn1", "inhibition": "2.8% (inactive)"}, {"compound": "CCc1nc2c(OCc3ccc(C(F)(F)F)cc3)cccn2c1N(C)C(=O)CC(C)C", "inhibition": "22.7% (active)"}, {"compound": "Cc1cc(C)cc(N(CC(=O)N2CC=C(c3ccccc3)CC2)S(=O)(=O)c2c(C)noc2C)c1", "inhibition": "-1.1% (inactive)"}, {"compound": "Cc1cc2c(cc1C)N(C(=O)CN1C(=O)c3ccccc3C1=O)C(C)(C)c1ssc(=S)c1-2", "inhibition": "23.1% (active)"}, {"compound": "O=C(OCc1ccc([N+](=O)[O-])cc1)C1CC(=O)N(Cc2ccccc2Cl)C1", "note": "(stereo unspecified)", "inhibition": "-11.4% (inactive)"}, {"compound": "CC(C)Oc1ccc(CCC(=O)NNC(=S)NCc2ccccc2)cc1", "inhibition": "37.4% (active)"}, {"compound": "CC(=O)Nc1cccc(NC(=O)CSc2nccn2Cc2ccc(F)cc2)c1", "inhibition": "0.6% (inactive)"}, {"compound": "Cc1cc(C)nc(NC(=O)/C=C/c2ccc(Cl)cc2)n1", "inhibition": "6.6% (inactive)"}, {"compound": "COc1cc2c(cc1O)C(SC)=NC(C)(C)C2", "inhibition": "9% (inactive)"}, {"compound": "CCc1ccccc1NC(=O)CN(C)S(=O)(=O)c1ccc2c(c1)c(=O)n(C)c(=O)n2C", "inhibition": "7.6% (inactive)"}, {"compound": "CCOc1ccc(N(CC(=O)NCCOc2ccccc2OC)S(=O)(=O)c2ccccc2)cc1", "inhibition": "-4.4% (inactive)"}, {"compound": "CNS(=O)(=O)c1cccc(C(=O)NC2CCCc3ccccc32)c1", "note": "(stereo unspecified)", "inhibition": "-7.1% (inactive)"}, {"compound": "CCN(CC)S(=O)(=O)c1ccc(C(=O)N2CCN(C3=NS(=O)(=O)c4ccccc43)CC2)cc1", "inhibition": "-0.8% (inactive)"}, {"compound": "CC(CC(=O)C1C(C)C=CCC1(C)C)NNC(N)=O", "note": "(stereo unspecified)", "inhibition": "12.3% (inactive)"}, {"compound": "COc1ccc(NS(=O)(=O)c2ccc(C)c(C(=O)NCC(c3cccs3)N3CCOCC3)c2)cc1", "note": "(stereo unspecified)", "inhibition": "6.2% (inactive)"}, {"compound": "Cc1cc(/C=N/NC(N)=O)c(C)n1C1CCCCC1", "inhibition": "-11.5% (inactive)"}, {"compound": "CC1C(=O)N(Cc2cn(CC3CCCCC3)nn2)CCS(=O)(=O)N1Cc1ccc(-c2cccc(N(C)C)c2)cc1", "note": "(stereo unspecified)", "inhibition": "-7% (inactive)"}, {"compound": "CCCCC1=CC2=CC(=O)C(C)(OC(=O)CC)C(=O)C2=CN1CCCOC(C)C", "note": "(stereo unspecified)", "inhibition": "29.4% (active)"}, {"compound": "N#Cc1cccc(CSc2ncnc(N)n2)c1", "inhibition": "12.4% (inactive)"}, {"compound": "Cc1cc(=O)oc2c(C)c(OC(C)C(=O)NC3CCN(Cc4ccccc4)CC3)ccc12", "note": "(stereo unspecified)", "inhibition": "12.6% (inactive)"}, {"compound": "Cc1cc(/C=N/NC(=O)CC2(C)OCCO2)c(C)n1-c1ccc(Cl)c(Cl)c1", "inhibition": "-7.8% (inactive)"}, {"compound": "COc1ccc(CN2C(CC(=O)Nc3cccnc3)c3ccc(C(F)(F)F)cc3S2(=O)=O)cc1", "note": "(stereo unspecified)", "inhibition": "0.3% (inactive)"}, {"compound": "CCOC(=O)C1(C)CCCN(C(=O)c2ccc(N(C)C)cc2)C1", "note": "(stereo unspecified)", "inhibition": "-8.3% (inactive)"}, {"compound": "CCN(CC)C(=O)COc1coc(CN2CCN(Cc3ccccc3)CC2)cc1=O", "inhibition": "0.6% (inactive)"}, {"compound": "O=C(c1ccc(N2CCCC2=O)cc1)N1CCN(c2ccc(C(F)(F)F)cc2[N+](=O)[O-])CC1", "inhibition": "-0.8% (inactive)"}]}]}
